# Assay results published in the supplement of paper PMC11219838.
# Values without a mark were called inactive.
# Assays:
# Conditions in all cases: 60 µM; 5 days; temperature: 20 °C
# [1] = system: Meloidogyne hapla J2; experiment: proportion of mobile M. hapla J2 relative to DMSO control (fraction of DMSO control); higher = more viable, less nematicidal, active = 0.7 or less
# How it was run: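 About 25 M. hapla J2 were added per 96-well well in distilled water, and compound was pinned to 60 µM final (0.6% v/v DMSO). Sealed plates were shaken at 200 rpm for 5 days at 20 °C, then 2 µL 1 M NaOH was added before microscopic mobility scoring. Mobility was divided by the mean of eight DMSO wells on the same plate, and two biological replicates were averaged.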
# [2] = system: Caenorhabditis elegans dauer (daf-2(e1370)); experiment: proportion of mobile C. elegans dauer larvae relative to DMSO control (fraction of DMSO control); higher = more viable, less nematicidal, active = 0.63 or less; extreme values may be limits of the assay
# How it was run: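 Synchronized C. elegans larvae were kept for 48 h at 25 °C on MYOB plates seeded with E. coli OP50 to induce dauer formation, and roughly 20 dauers were transferred into each well of a 96-well plate containing liquid NGM. Compound was pinned in to a final concentration of 60 µM with 0.6% v/v DMSO, and the sealed plates were shaken at 200 rpm for 5 days at 20 °C. The fraction of mobile worms was scored under a dissection microscope against DMSO-only wells and averaged across two biological replicates.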
# [3] = system: Ditylenchus dipsaci; experiment: proportion of mobile D. dipsaci (mixed stage) relative to DMSO control (fraction of DMSO control); higher = more viable, less nematicidal, active = 0.86 or less; extreme values may be limits of the assay
# How it was run: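 D. dipsaci were grown on pea plants in Gamborg B-5 agar and extracted through a filter funnel into water, and about 20 worms were added per 96-well well in distilled water. Compound was pinned to 60 µM final (0.6% v/v DMSO), and sealed plates were shaken at 200 rpm for 5 days at 20 °C. After 2 µL 1 M NaOH was added, mobile worms were scored microscopically. Mobility was expressed relative to DMSO controls and averaged over two biological replicates.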
SMILES,proportion of mobile M. hapla J2 [1],proportion of mobile C. elegans dauer larvae [2],proportion of mobile D. dipsaci [3]
Cc1ccc(-c2nc(-c3ccc(F)cc3)no2)cc1,1.04,0 (active),0.708 (active)
Cc1ccccc1-c1nnc(SCC(=O)Nc2cc(C(F)(F)F)ccc2N2CCOCC2)o1,0.934,1,1
COc1ccc(-c2nnc(SCC(=O)Nc3ccc(Cl)cc3Cl)o2)cc1,0.976,1,1
N#Cc1ccccc1CSc1nnc(-c2ccncc2)o1,0.826,1,1
CNC(=O)c1ccccc1-c1nc(-c2ccc(F)cc2)no1,0.987,1,1
COc1ccccc1OCc1nc(-c2ccc(Cl)cc2)no1,1.01,1,1
Cc1cc(C)c(C)c(OCc2nc(-c3ccccc3)no2)c1,0.95,1,1
Cc1cccc(-c2noc(-c3cc(Cl)ccc3Cl)n2)c1,1.08,1,1
COC(=O)c1ccc(CSc2nnc(-c3cccnc3)o2)cc1,1.03,1,1
CCOc1nc(-c2ccc(C)cc2)ccc1-c1noc(CC)n1,0.667 (active),1,1
COc1ccc(-c2nnc(SCc3ccc(C#N)cc3)o2)cc1,0.942,1,1
c1cncc(-c2noc(COc3cccc4ccccc34)n2)c1,0.991,1,1
